Results filed as inconclusive are left out. The source made the active and inactive calls. The call rests on the fitted dose curve.
Assay: Confirmatory qHTS for inhibitors of SARS-S pseudo-typed particle cell entry
Conditions: SARS-S pseudotyped particle cell entry, reporter luminescence; series mostly up to 57.1 µM

**Q.** With CC(=O)Oc1ccccc1C(=O)Nc1ncc([N+](=O)[O-])s1 as the compound, how does the Potency read?
**A.** 12.1 µM (active)

**Q.** With Nc1nc(Cl)nc2c1ncn2C1CC(O)C(CO)O1 (stereo not drawn) as the compound, how does the Potency read?
**A.** 12.1 µM (active)

**Q.** For CCn1cc(C(=O)O)c(=O)c2cc(F)c(N3CCNC(C)C3)c(F)c21 (stereo not drawn), which Potency is on record?
**A.** inactive

**Q.** For C[C@@H]1CCO[C@H]2Cn3cc(C(=O)NCc4ccc(F)cc4F)c(=O)c(O)c3C(=O)N12, which Potency is on record?
**A.** 0.0096 µM (active)

**Q.** For CC(C)OC(=O)OCOP(=O)(CO[C@H](C)Cn1cnc2c(N)ncnc21)OCOC(=O)OC(C)C, which Potency is on record?
**A.** 0.0429 µM (active)

**Q.** With COc1cccc2c1C(=O)c1c(O)c3c(c(O)c1C2=O)C[C@@](O)(C(=O)CO)CC3OC1CC(N2CCOC(OC)C2)C(O)C(C)O1 (stereo partly drawn) as the compound, how does the Potency read?
**A.** 0.0961 µM (active)

**Q.** For Cc1cc(C(C#N)c2ccc(Cl)cc2)c(Cl)cc1NC(=O)c1cc(I)cc(I)c1O (stereo not drawn), which Potency is on record?
**A.** 30.4 µM (active)

**Q.** For O=C(Nc1ccc([N+](=O)[O-])cc1Cl)c1cc(Cl)ccc1O, which Potency is on record?
**A.** 0.541 µM (active)

**Q.** For COc1cc2c(cc1Cc1cccc(Cl)c1F)c(=O)c(C(=O)O)cn2[C@H](CO)C(C)C, which Potency is on record?
**A.** 0.0607 µM (active)

**Q.** With CO[C@@]12[C@H](COC(N)=O)C3=C(C(=O)C(C)=C(N)C3=O)N1C[C@@H]1N[C@@H]12 as the compound, how does the Potency read?
**A.** 6.07 µM (active)

**Q.** Which Potency does the source give for CC(C)(C)NC(=O)[C@H]1CC[C@H]2[C@@H]3CC[C@H]4NC(=O)C=C[C@]4(C)[C@H]3CC[C@]12C here?
**A.** inactive

**Q.** With CNC(=O)c1cc(Oc2ccc(NC(=O)Nc3ccc(Cl)c(C(F)(F)F)c3)c(F)c2)ccn1 as the compound, how does the Potency read?
**A.** 8.57 µM (active)

**Q.** With CCN(CC)CCNC(=O)c1c(C)[nH]c(/C=C2\C(=O)Nc3ccc(F)cc32)c1C as the compound, how does the Potency read?
**A.** 6.07 µM (active)

**Q.** Which Potency does the source give for NCCNc1ccc(NCCN)c2c1C(=O)c1ccncc1C2=O here?
**A.** 0.857 µM (active)

**Q.** With COc1cccc2c1C(=O)c1c(O)c3c(c(O)c1C2=O)C[C@@](O)(C(C)=O)C[C@@H]3O[C@H]1C[C@H](N)[C@H](O)[C@H](C)O1 as the compound, how does the Potency read?
**A.** 2.15 µM (active)

**Q.** With Cc1cn([C@H]2C[C@H](N=[N+]=[N-])[C@@H](CO)O2)c(=O)[nH]c1=O as the compound, how does the Potency read?
**A.** 0.271 µM (active)

**Q.** For COC(=O)C1=C(C)NC(C)=C(C(=O)OCC(C)C)C1c1ccccc1[N+](=O)[O-] (stereo not drawn), which Potency is on record?
**A.** 19.2 µM (active)

**Q.** Which Potency does the source give for CN(C)CC/C=C1\c2ccccc2Sc2ccc(Cl)cc21 here?
**A.** 21.5 µM (active)

**Q.** Which Potency does the source give for O=C1CCc2ccc(OCCCCN3CCN(c4cccc(Cl)c4Cl)CC3)cc2N1 here?
**A.** 19.2 µM (active)

**Q.** For C=CC(=O)Nc1cc(Nc2nccc(-c3cn(C)c4ccccc34)n2)c(OC)cc1N(C)CCN(C)C, which Potency is on record?
**A.** 1.52 µM (active)

**Q.** For C=C1c2c(Cl)ccc(O)c2C(O)=C2C(=O)[C@@]3(O)C(O)=C(C(N)=O)C(=O)[C@@H](N(C)C)[C@@H]3[C@@H](O)[C@H]12, which Potency is on record?
**A.** 15.2 µM (active)

**Q.** For CC[C@@]1(O)C(=O)OCc2c1cc1n(c2=O)Cc2cc3c(CN(C)C)c(O)ccc3nc2-1, which Potency is on record?
**A.** 0.764 µM (active)

**Q.** With CN1CCC(=C2c3ccccc3CCc3sccc32)CC1 as the compound, how does the Potency read?
**A.** 27.1 µM (active)

**Q.** Which Potency does the source give for CC[C@@]1(O)C(=O)OCc2c1cc1n(c2=O)Cc2cc3c([N+](=O)[O-])cccc3nc2-1 here?
**A.** 0.124 µM (active)

**Q.** With COc1ccc2cc1Oc1ccc(cc1)C[C@H]1c3c(cc4c(c3Oc3cc5c(cc3OC)CCN(C)[C@@H]5C2)OCO4)CCN1C as the compound, how does the Potency read?
**A.** 2.15 µM (active)

**Q.** For CCCCCCCCCCCC[n+]1ccc2ccccc2c1, which Potency is on record?
**A.** 3.83 µM (active)

**Q.** With CN(C)[C@@H](CCOc1cccc2ccccc12)c1ccccc1 as the compound, how does the Potency read?
**A.** 6.81 µM (active)

**Q.** For CN[C@H]1CC[C@@H](c2ccc(Cl)c(Cl)c2)c2ccccc21, which Potency is on record?
**A.** 19.2 µM (active)

**Q.** With COc1cc(NS(C)(=O)=O)ccc1Nc1c2ccccc2nc2ccccc12 as the compound, how does the Potency read?
**A.** 0.961 µM (active)

**Q.** Which Potency does the source give for CCN(CC)Cc1cc(Nc2ccnc3cc(Cl)ccc23)ccc1O here?
**A.** 8.57 µM (active)

**Q.** Which Potency does the source give for CN(C)CCC=C1c2ccccc2C(C)(C)c2ccccc21 here?
**A.** 10.8 µM (active)

**Q.** With CC(C)OC(=O)[C@H](C)N[P@](=O)(CO[C@H](C)Cn1cnc2c(N)ncnc21)Oc1ccccc1 as the compound, how does the Potency read?
**A.** 0.171 µM (active)

**Q.** Which Potency does the source give for CCN1CCN(Cc2ccc(Nc3ncc(F)c(-c4cc(F)c5nc(C)n(C(C)C)c5c4)n3)nc2)CC1 here?
**A.** 0.961 µM (active)
